The structures appear in SMILES notation. “And” between values parts separate entries of the source, which are not always exact repeats. Equal entries are not always repeated. Results filed as inconclusive are left out. Where a structure was tested more than once in an assay, its records may differ in their call. The source made the active and inactive calls. Unless noted, the call rests on the fitted dose curve.

This is an account of results in PubChem BioAssay (Tox21).

A short description of assay [1]: Nuclear factor erythroid 2-related factor 2/antioxidant responsive element (Nrf2/ARE) small molecule agonists: qHTS cell viability counter screen in human keratinocytes (AID 1919968; active means well fitted curve in the direction sought with a large enough effect in the repeat runs; an effect the other way counts as inactive or inconclusive; further: nearly all actives have a fitted effect of over 55% in size). Summed up: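 Stably transfected HaCaT (KeratinoSens), 1,500/well. Test agents in DMSO were applied for 23 h, 37 C/5% CO2. CellTiter-Fluor was incubated 1 h before the fluorescence read.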
Background: Quantitative high-throughput screening tests each substance at several concentrations.

Assay [2] is described as follows: Nuclear factor erythroid 2-related factor 2/antioxidant responsive element (Nrf2/ARE) small molecule agonists: luciferase reporter gene qHTS assay in human keratinocytes (AID 1919969). Further: nearly all actives have a fitted effect of over 35% in size. Further: potency means the concentration at half of the fitted maximal effect.
In assay [3] the target is Gonadotropin-releasing hormone receptor (Homo sapiens) (UniProt P30968). Put plainly: Human gonadotropin-releasing hormone receptor (GnRHR) small molecule agonists, calcium flux assay in GnRHR-HEK293 cells (AID 1920063). Further: nearly all actives have a fitted effect of over 35% in size. Put shortly: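 Stable human GnRHR HEK293 line. 18 h plating, then calcium dye for 1 h at 37 C. Agonist-mode compound addition from DMSO stocks; fluorescence monitored 3 min.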
Sequence of Gonadotropin-releasing hormone receptor (Homo sapiens) (P30968 whole entry, looked up): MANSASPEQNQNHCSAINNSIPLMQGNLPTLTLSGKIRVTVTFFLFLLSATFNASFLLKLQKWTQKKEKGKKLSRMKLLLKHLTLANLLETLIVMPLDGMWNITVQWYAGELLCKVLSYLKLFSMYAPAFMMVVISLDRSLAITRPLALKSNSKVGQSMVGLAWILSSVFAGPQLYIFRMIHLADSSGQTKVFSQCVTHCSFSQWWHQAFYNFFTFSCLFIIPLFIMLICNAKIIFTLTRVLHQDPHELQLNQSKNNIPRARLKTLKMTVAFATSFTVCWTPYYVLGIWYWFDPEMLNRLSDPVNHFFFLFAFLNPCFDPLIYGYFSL
(Calcium flux is commonly read through the fluorescence of an indicator in the cells.)

The target of assay [4] is KiSS-1 receptor (Homo sapiens) (UniProt Q969F8). Put plainly: Human kisspeptin (KISS1R) small molecule agonists, calcium flux assay in KISS1R-HEK293 cells (AID 1920064; active means well fitted curve in the direction sought with a large enough effect in the repeat runs; an effect the other way counts as inactive or inconclusive). Summed up:
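After overnight (18 h) culture at 37 C/5% CO2, human KISS1R-HEK293 cells received calcium dye for 1 h, then test compound; emission at 540 nm (excitation 480 nm) was tracked for 3 min.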

The nature of assay [5]: G protein-coupled receptor (GPCR) small molecule agonists, calcium flux assay: HEK293 wild type cell line counter screen (AID 1920065). Put shortly:
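Following 18 h incubation at 37 C/5% CO2, plates got calcium dye for 1 h; compounds, ATP or DMSO were then pinned in and fluorescence followed kinetically (480/540 nm).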

A short description of assay [6]: p53 small molecule agonists, cell-based qHTS assay with human liver microsomes (AID 1963577).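 Further: p53 response element beta-lactamase reporter cells with liver microsomes plus NADPH.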 Summed up:
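Reporter activation was measured by LiveBLAzer fluorescence intensity in p53RE-bla cells, which had been exposed to compounds for 16 h at 37 C alongside 0.5 mg/mL human liver microsomes and 0.5 mg/mL NADPH (final concentrations).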

A short description of assay [7]: p53 small molecule agonists, cell-based qHTS assay with rat liver microsomes (AID 1963578). Put shortly:
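Compound in DMSO added to p53RE-bla cells 5 h post-plating; rat microsomes/NADPH 0.5 mg/mL final; 16 h, 37 C; LiveBLAzer 2 h RT.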

Assay [8] in a line: p53 small molecule agonists, cell-based qHTS assay with human liver microsomes: qHTS cell viability counter screen (AID 1963579). Further: nearly all actives have a fitted effect of over 45% in size. Summed up:
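HLM-supplemented (0.5 mg/mL final) and NADPH-supplemented (0.5 mg/mL final) p53RE-bla cultures, 4,000 cells per well, were dosed with compounds in DMSO for 16 h at 37 C; luminescent ATP detection (CellTiter-Glo, 30 min, room temperature) quantified surviving cells.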

Assay [9] is described as follows: p53 small molecule agonists, cell-based qHTS assay with rat liver microsomes: qHTS cell viability counter screen (AID 1963580). Further: nearly all actives have a fitted effect of over 45% in size. Put shortly:
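Cytotoxicity counter screen: intracellular ATP measured by CellTiter-Glo luminescence in the same wells as the beta-lactamase reporter read, on HCT-116 p53RE-bla cells exposed 16 h at 37 C to compounds with rat liver microsomes and NADPH, each 0.5 mg/mL final.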

The nature of assay [10]: p53 small molecule agonists, cell-based qHTS assay: qHTS cell viability counter screen (AID 1963581). Further: nearly all actives have a fitted effect of over 45% in size. Put shortly: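 qHTS counter screen: 16 h compound exposure at 37 C of p53RE-bla HCT-116 cells (4,000 per well, seeded 5 h prior), cell viability by ATP luminescence.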
The nature of assay [11]: p53 small molecule agonists, cell-based qHTS assay (AID 1963582; active means well fitted activation curve with a large enough effect in the signal ratio in the repeat runs, not every such curve was filed as active; the % refers to the signal ratio). Put shortly: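 Measured: fluorescence from cleaved LiveBLAzer substrate. System: p53RE-bla cells, 16 h compound treatment at 37 C, 2 h substrate step at room temperature.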
Assay [12] deals with 5-hydroxytryptamine receptor 2A (Homo sapiens) (UniProt P28223). Put plainly: 5-hydroxytryptamine receptor 2A (HTR2A) small molecule antagonists, cell-based qHTS assay (AID 1963586). Further: nearly all actives have a fitted effect of over 45% in size. Summed up: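 CHO cells stably expressing human HTR2A were plated for 18 h at 37 C, then loaded with calcium dye for 1 h. Compounds were preincubated 5 min at room temperature before DOI (4 nM solution) was added. Kinetic fluorescence was read for 3 min.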
Sequence of 5-hydroxytryptamine receptor 2A (Homo sapiens) (P28223 whole entry, looked up): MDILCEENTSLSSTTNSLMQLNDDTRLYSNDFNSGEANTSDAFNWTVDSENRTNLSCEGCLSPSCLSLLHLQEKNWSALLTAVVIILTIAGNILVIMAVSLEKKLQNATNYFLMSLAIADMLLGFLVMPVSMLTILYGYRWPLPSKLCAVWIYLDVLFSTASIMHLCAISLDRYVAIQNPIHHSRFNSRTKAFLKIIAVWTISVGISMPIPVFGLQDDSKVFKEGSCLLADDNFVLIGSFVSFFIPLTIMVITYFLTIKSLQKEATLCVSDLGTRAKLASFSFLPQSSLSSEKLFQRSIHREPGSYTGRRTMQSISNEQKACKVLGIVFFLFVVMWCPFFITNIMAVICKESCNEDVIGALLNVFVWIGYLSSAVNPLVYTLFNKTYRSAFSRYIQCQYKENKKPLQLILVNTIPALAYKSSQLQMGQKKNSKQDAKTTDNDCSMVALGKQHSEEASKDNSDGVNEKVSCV

Assay [13] shares this target. Put plainly: 5-hydroxytryptamine receptor 2A (HTR2A) small molecule agonists, cell-based qHTS assay (AID 1963587). Further: nearly all actives have a fitted effect of over 30% in size. Put shortly: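 CHO cells stably expressing human HTR2A, plated 18 h, loaded with calcium dye 1 h at 37 C. Agonist mode: compounds added and intracellular calcium fluorescence recorded kinetically for 2 min at 1 sec intervals.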
The target of assay [14] is Muscarinic acetylcholine receptor M1 (Homo sapiens) (UniProt P11229). Put plainly: Cholinergic receptor muscarinic 1 (CHRM1) small molecule antagonists, cell-based qHTS assay (AID 1963588). Further: nearly all actives have a fitted effect of over 40% in size. Summed up: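 Compounds were tested at 15 concentrations in three independent runs. Dye-loaded CHRM1-CHO cells were exposed 5 min at room temperature before stimulation by acetylcholine added at 50nM. Intracellular calcium was read kinetically on FDSS for 3 min.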
Sequence of Muscarinic acetylcholine receptor M1 (Homo sapiens) (P11229 whole entry, looked up): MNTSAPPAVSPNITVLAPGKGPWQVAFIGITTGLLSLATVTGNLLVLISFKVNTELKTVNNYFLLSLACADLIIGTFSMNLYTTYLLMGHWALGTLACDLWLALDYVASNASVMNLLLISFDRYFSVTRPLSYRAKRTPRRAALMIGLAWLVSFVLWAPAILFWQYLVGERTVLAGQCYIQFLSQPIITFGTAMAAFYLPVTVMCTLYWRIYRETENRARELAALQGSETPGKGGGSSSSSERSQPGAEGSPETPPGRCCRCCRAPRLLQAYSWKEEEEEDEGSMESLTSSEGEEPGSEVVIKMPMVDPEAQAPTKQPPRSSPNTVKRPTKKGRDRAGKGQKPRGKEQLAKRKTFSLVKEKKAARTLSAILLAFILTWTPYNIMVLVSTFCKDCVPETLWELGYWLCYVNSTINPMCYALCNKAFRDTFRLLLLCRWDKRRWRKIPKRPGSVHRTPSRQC

Assay [15] can be described thus: cAMP Responsive Elements (CRE) small molecule agonists, cell-based qHTS assay (AID 1963590). Put shortly: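 Test agents in DMSO were incubated 3 h at 37 C/5% CO2 with CRE-bla HEK 293T cells seeded 18 h earlier; LiveBLAzer B/G FRET substrate was added and read after 2 h at room temperature.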
Assay [16] can be described thus: cAMP Responsive Elements (CRE) small molecule antagonists, cell-based qHTS assay (AID 1963591; active means well fitted inhibition curve with a large enough effect in the signal ratio in the repeat runs, not every such curve was filed as active; the % refers to the signal ratio). Put shortly:
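Reporter line CRE-bla HEK 293T in dialyzed-FBS DMEM; cells preincubated 18 h, treated 3 h with compound plus NKH477 (0.25 uM final); LiveBLAzer FRET, 2 h RT.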

Assay [17] has as its target Beta-2 adrenergic receptor (Homo sapiens) (UniProt P07550). Description: Adrenergic beta2 receptor (ADRB2) small molecule agonists, cell-based qHTS assay (AID 1963593).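 Further: CHO cells stably overexpressing human ADRB2.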 Summed up: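 CHO cells stably over-expressing ADRB2 were plated overnight at 37C, then dosed with compounds plus a stimulation mix containing 100uM IBMX and 25uM Ro-20-1724 for 0.5hr at room temperature. cAMP was measured by HTRF competition, 1hr.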

For assay [18], the target named is D(2) dopamine receptor (Homo sapiens) (UniProt P14416). Put plainly: Dopamine D2 receptor (DRD2) small molecule agonists, cell-based qHTS assay (AID 1963594). Further: nearly all actives have a fitted effect of over 35% in size. Put shortly: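 HEK293 cells stably expressing human DRD2, pre-treated with PDE inhibitor Ro20-1724 (0.1 mM final) and compound 10 min at room temperature, then stimulated with NKH477 (200nM […]) for 30 min. cAMP read by HTRF (665/620 nm).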
Sequence of D(2) dopamine receptor (Homo sapiens) (P14416 whole entry, looked up): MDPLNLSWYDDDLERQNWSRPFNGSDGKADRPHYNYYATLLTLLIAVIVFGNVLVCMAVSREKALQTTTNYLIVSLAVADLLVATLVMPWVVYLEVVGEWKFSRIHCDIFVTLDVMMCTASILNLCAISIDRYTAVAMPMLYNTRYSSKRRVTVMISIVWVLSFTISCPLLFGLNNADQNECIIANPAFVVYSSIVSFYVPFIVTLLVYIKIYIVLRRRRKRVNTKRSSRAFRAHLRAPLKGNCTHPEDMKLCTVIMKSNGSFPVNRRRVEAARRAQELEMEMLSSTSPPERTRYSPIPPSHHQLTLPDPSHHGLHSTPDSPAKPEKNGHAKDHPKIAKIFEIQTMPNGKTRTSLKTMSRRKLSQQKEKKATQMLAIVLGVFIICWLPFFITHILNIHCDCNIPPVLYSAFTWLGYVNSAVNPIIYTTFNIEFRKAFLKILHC

The target is the same in assay [19]. Put plainly: Dopamine D2 receptor (DRD2) small molecule antagonists, cell-based qHTS assay (AID 1963595; active means well fitted inhibition curve with a large enough effect in the signal ratio in the repeat runs, with a control signal flat; the % refers to the signal ratio). Put shortly: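 Cells were plated and grown for 24 h at 37 °C. Ro20-1724 (0.1 mM final) went in first, then compound for 10 min. NKH477 (200 nM) with quinpirole (12 nM) followed for 30 min at RT, then HTRF detection reagents for 1 h.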
The target in assay [20] is Beta-2 adrenergic receptor (Homo sapiens) (UniProt P07550). Put plainly: Adrenergic beta2 receptor (ADRB2) small molecule antagonists, cell-based qHTS assay (AID 1963592). Further: series mostly up to about 92 µM; nearly all actives have a fitted effect of over 50% in size. Put shortly: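 Assay format: CHO-ADRB2 cells, 18-20hr seeding at 37C/5% CO2, then compound plus 1nM isoproterenol agonist mix for 0.5hr RT. Homogeneous time-resolved fluorescence cAMP detection after 1hr, expressed as 665/615 nm ratio.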
Sequence of Beta-2 adrenergic receptor (Homo sapiens) (P07550 whole entry, looked up): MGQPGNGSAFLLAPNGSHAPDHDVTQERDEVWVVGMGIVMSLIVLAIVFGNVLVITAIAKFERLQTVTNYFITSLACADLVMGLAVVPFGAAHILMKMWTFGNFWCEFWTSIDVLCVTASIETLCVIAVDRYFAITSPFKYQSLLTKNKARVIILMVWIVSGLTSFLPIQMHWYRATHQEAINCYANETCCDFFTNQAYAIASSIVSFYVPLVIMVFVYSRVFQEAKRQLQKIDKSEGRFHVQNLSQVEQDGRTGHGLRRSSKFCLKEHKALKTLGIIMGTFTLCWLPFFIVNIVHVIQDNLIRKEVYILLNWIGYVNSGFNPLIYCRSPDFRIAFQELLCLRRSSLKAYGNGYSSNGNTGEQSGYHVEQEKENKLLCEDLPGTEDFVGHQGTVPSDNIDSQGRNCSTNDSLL

Sequence of KiSS-1 receptor (Homo sapiens) (Q969F8 whole entry, looked up): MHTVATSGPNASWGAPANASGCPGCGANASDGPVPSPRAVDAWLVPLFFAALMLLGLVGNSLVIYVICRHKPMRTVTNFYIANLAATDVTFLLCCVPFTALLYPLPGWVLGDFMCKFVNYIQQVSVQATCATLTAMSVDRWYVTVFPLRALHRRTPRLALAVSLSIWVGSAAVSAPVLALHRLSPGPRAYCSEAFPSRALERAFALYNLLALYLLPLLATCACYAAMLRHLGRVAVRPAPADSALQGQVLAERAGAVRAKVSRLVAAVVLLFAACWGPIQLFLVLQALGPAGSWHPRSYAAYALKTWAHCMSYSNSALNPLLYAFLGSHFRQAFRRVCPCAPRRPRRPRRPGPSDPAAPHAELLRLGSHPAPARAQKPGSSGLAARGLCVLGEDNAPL

As to `c1ccc2cc3c(ccc4ccccc43)cc2c1`, the Potency result in assay [1], in assay [3], in assay [4], in assay [5], in assay [6] and in assay [7] was “inactive” in each case. Moreover, the Potency result in assay [8], in assay [9], in assay [10], in assay [11], in assay [12] and in [13] was “inactive” in each case. Further, the Potency entry in assay [14], in assay [15], in assay [16], in [17], in assay [18] and in assay [19] was “inactive” each time. For the same compound, the Potency in [2] was 9.72 µM (active) and 9.69 µM (active).

For the compound `c1ccc(Nc2ccccc2)cc1`, the Potency entry in assay [1], in [3], in assay [4], in assay [5], in assay [6] and in assay [7] was “inactive” in each case. Besides, the Potency entry in assay [8], in [9], in assay [10], in assay [11], in assay [12] and in [13] was “inactive” each time. Moreover, the Potency result in [14], in assay [20], in assay [18] and in [19] was “inactive” throughout. For the same compound, the Potency in [2] was 61.1 µM (active) and inactive.

Regarding `CCC(=O)OC/C=C/c1ccccc1`, the Potency result in assay [1], in [2], in [3], in assay [4], in assay [5] and in assay [6] was “inactive” each time. Further, the Potency result in assay [7], in [8], in assay [9], in assay [10], in assay [11] and in assay [12] was “inactive” throughout. Moreover, the Potency entry in [13], in [14], in [15], in [16], in assay [17] and in [18] was “inactive” each time. Moreover, the Potency result in [19] was “inactive”.

With `c1ccc2ccccc2c1`, the Potency result in assay [1], in [2], in assay [3], in [4], in [5] and in [6] was “inactive” throughout. In addition, the Potency result in assay [7], in [8], in assay [9], in assay [10], in [11] and in assay [12] was “inactive” each time. The Potency result in assay [13], in [14], in [15], in assay [16], in [18] and in [19] was “inactive” in each case.

For `C=CCCCCCCCCCC`, the Potency entry in assay [1], in assay [2], in [3], in assay [4], in [5] and in assay [6] was “inactive” throughout. The Potency entry in assay [7], in assay [8], in assay [9], in [10], in assay [11] and in assay [12] was “inactive” each time. In addition, the Potency result in [13], in assay [14], in assay [16], in assay [20], in assay [18] and in [19] was “inactive” each time.

Turning to `CCCCCCCC(=O)OCC(O)CO` (stereo not drawn), the Potency entry in assay [1], in assay [2], in assay [3], in assay [4], in [5] and in assay [6] was “inactive” throughout. For the same compound, the Potency entry in assay [7], in assay [8], in [9], in assay [10], in assay [11] and in [12] was “inactive” each time. Moreover, the Potency result in assay [13], in assay [14], in assay [16], in [20], in [17] and in [18] was “inactive” throughout. For the same compound, the Potency result in [19] is “inactive”.

In the case of `c1ccc2cc(Nc3ccc(Nc4ccc5ccccc5c4)cc3)ccc2c1`, the Potency result in assay [1], in assay [2], in assay [3], in [4], in assay [5] and in [6] was “inactive” each time. Further, the Potency entry in assay [7], in assay [8], in [9], in assay [10], in assay [11] and in assay [12] was “inactive” in each case. In addition, the Potency entry in assay [13], in assay [14], in assay [15], in assay [20], in [18] and in assay [19] was “inactive” each time.
